CF NFkB inh: inhibitors of PAF-induced NF-kB signaling, primary screen, cell-based, GFP fluorescence, uHTS | KKLEB NF-kB-GFP reporter, GFP fluorescence overnight | inhibition, % at 5 µM | 360,000 compounds, 0.86% hits | AID 588850, 2011;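 active means at least 50% inhibition at 5 µM, scaled per plate between neutral and stimulator controls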;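 further: PAF is a Pseudomonas aeruginosa culture filtrate used as stimulus; plate controls were PAF-stimulated DMSO wells for no effect and unstimulated DMSO wells for full effect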
KKLEB cytotox: cytotoxicity in KKLEB CF airway cells, primary screen, cytotoxicity control for CF NF-kB inhibitor project, cell-based, uHTS, fluorescence assay plates; KKLEB CF airway cells viability, ATPlite luminescence, overnight; hits give low values; cells stimulated with P. aeruginosa culture filtrate; activity change (cytotoxicity), % at 5 µM; 360,000 compounds, 0.36% hits; AID 602141, 2011;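 active means corrected activity change at or below -50% at 5 µM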
HIF-2a inh: HIF-2a reporter inhibitors, primary screen, luminescence, 786-0 RCC cells; 786-0 RCC cells HIF-2a reporter, luciferase luminescence, overnight; inhibition, % at 18.8 µM; 360,000 compounds, 0.72% hits; AID 624352, 2012;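 active means inhibition of the luminescence signal of 40% or more relative to plate controls, in a single-dose primary screen at 18.75 µM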
PAX8 reporter: inhibitors of PAX8-driven TPO luciferase reporter, primary screen, RMG-I cells, single concentration; 360,000 compounds, 1.2% hits; SteadyGlo, 24 h; inhibition, % at 12.6 µM;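 active means mean replicate inhibition at least 60% with every replicate also reaching 60%; inconclusive means only one of the two criteria is met; inactive means mean below 60% and not all replicates reaching 60%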;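 further: luciferase light reporting Pax8 driven TPO promoter activity; plate controls were median of neutral control wells for no effect and mitoxantrone controls for full effect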
EWS-Fli inh: EWS/Fli-driven NR0B1 reporter inhibitors, primary screen, A673 cells, NR0B1 luciferase, luminescence, MLPCN library; viability-normalised; inhibition, % at 12.6 µM; 350,000 compounds, 0.67% hits; AID 651661, 2012;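 active means mean inhibition of at least 50% after viability correction, with every replicate also passing that limit; inconclusive means mean reaches 50% but only one of two replicates passes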;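 further: firefly luciferase signal divided by Alamar Blue viability fluorescence both relative to DMSO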
Mdm2 MdmX conf: retested Mdm2-MdmX interaction blockers, confirmation, cell-based, luminescence, single concentration, set 2; inhibition, % at 8 µM; SaOS-2 split-luciferase Mdm2/MdmX complementation; 740 compounds, 99% hits; shares compounds with HIF-2a inh;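 active means mean inhibition of the luminescence signal across two replicates at or above 26 percent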
Target sequence (O15151 whole entry, looked up): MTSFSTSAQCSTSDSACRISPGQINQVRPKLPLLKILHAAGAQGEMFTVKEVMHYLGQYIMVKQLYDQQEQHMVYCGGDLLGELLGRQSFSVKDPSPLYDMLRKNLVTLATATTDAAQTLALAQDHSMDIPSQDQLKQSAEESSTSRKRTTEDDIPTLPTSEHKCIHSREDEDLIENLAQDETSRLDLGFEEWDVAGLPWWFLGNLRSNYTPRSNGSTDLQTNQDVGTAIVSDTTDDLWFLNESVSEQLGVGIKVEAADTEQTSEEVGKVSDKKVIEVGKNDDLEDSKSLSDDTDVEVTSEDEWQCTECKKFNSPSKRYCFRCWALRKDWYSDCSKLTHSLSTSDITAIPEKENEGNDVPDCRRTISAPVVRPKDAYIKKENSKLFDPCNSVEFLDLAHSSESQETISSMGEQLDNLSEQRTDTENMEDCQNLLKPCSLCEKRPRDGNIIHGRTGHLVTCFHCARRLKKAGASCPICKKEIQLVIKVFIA
Target sequence (Q00987 whole entry, looked up): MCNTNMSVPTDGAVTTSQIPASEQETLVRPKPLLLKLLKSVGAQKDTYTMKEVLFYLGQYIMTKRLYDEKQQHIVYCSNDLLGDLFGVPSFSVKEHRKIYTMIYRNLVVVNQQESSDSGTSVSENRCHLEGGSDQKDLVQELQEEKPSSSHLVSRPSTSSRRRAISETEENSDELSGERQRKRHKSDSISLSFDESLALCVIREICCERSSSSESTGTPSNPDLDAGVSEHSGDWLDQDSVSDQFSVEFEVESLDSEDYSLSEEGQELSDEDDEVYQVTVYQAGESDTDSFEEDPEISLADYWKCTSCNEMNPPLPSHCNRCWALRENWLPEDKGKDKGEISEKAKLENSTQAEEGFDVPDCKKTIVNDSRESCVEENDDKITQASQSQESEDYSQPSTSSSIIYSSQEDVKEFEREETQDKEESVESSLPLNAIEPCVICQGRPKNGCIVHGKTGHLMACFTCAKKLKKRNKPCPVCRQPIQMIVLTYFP
HIF-2a inh conf: HIF-2a reporter inhibitor retest, confirmation, luminescence, 786-0 RCC cells. shares compounds with HIF-2a inh. HIF-2a luciferase reporter luminescence, overnight. inhibition, % at 18.8 µM. 1,800 compounds, 56% hits;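 active means mean inhibition across four replicates of at least 40 percent at the single tested concentration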
HIF-1a cs: HIF-1a luciferase reporter signal reduction – MiaPaCa-2 cells, single concentration, counter-screen for HIF-2a inhibitor project, confirmation | shares compounds with HIF-2a inh | MiaPaCa-2 HIF-1a luciferase reporter, desferoxamine, overnight | inhibition, % at 18.8 µM | 1,800 compounds, 72% hits | AID 651589, 2012;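 active means mean inhibition of the reporter signal across four replicates at the single tested dose of 50% or more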
* = called active by the depositor; ? = inconclusive; . = not tested or not shown. Most compounds without a hit are left out; they make up all but 2.1% or so of the library.

SMILES	CF NFkB inh	KKLEB cytotox	HIF-2a inh	PAX8 reporter	EWS-Fli inh	HIF-2a inh conf	HIF-1a cs	others
Cc1ccc(C(=O)NNc2ncnc3c2cnn3C)cc1	4.2	2.1	4.1	-0.3	-16.1	.	.
O=c1[nH]cnc2nc(-c3ccccc3)c(-c3ccccc3)nc12	-0.7	2.5	21.0	10.5	.	.	.
C[C@@H]1CN([C@@H](C)CO)C(=O)c2cc(NC(=O)Nc3ccc(C(F)(F)F)cc3)ccc2O[C@@H](C)CCCCO[C@H]1CN(C)CC1CCCCC1	.	.	.	-2.3	46.6	.	.
O=C1CCCCCN1Sc1ccccc1	12.4	-5.0	44.3*	.	.	30.8	8.4
CCOC(=O)C(C(=O)OCC)C(C(=O)OCC)N1CCOCC1 (stereo not given)	28.6	-4.9	90.0*	.	.	97.8*	107.0*
Cn1nnnc1Sc1ncnc2scc(-c3ccc(C(F)(F)F)cc3)c12	72.5*	-59.4*	94.4*	76.6*	35.1	98.1*	102.5*	Mdm2 MdmX conf=100.0*
CSc1nnc(NC(=O)c2nc(S(=O)(=O)Cc3cccc(C)c3)ncc2Cl)s1	90.5*	-50.2*	72.9*	30.8	.	33.3	107.4*	Mdm2 MdmX conf=103.0*
CCOC(=O)C(C)(C)Sc1ncnc2nc[nH]c12	5.4	-10.2	-6.6	.	.	.	.
Cc1ccc(C#N)c(SCc2nnc(-c3ccc(Cl)cc3)o2)n1	-5.8	-39.6	45.8*	-1.7	.	59.3*	80.2*
COc1ccccc1C#Cc1cnc2c(c1)C(=O)N([C@H](C)CO)C[C@H](C)[C@H](CN(C)C)O2	.	.	.	.	3.9	.	.
C[C@@H]1CN([C@H](C)CO)C(=O)c2cc(NC(=O)CCCCCC(=O)Nc3ccccc3N)ccc2O[C@@H]1CN(C)C	.	.	.	3.1	-7.3	.	.
CCc1ccc(OCC(=O)NC(NC(=S)Nc2ccccc2C)C(Cl)(Cl)Cl)cc1 (stereo not given)	14.9	6.0	40.8*	116.0*	22.1	-5.7	63.6*
C[C@@H]1CN([C@H](C)CO)C(=O)c2cc(C3=CCCC3)cnc2O[C@@H]1CN(C)C(=O)Cc1ccncc1	.	.	.	-19.7	-5.5	.	.
O=C(NCC[C@H]1CC[C@@H](NS(=O)(=O)c2cccc(F)c2)[C@H](CO)O1)C1CC1	.	.	.	-0.8	-8.2	.	.
COC(=O)Cn1ccc(-c2ccc(Cl)cc2)c(C#N)c1=O	6.3	-2.2	57.4*	-10.6	2.0	4.4	1.6
CC(=O)Oc1ccccc1C(=O)Nc1ccccc1	-1.0	6.9	-183.2	-117.6	-4.4	.	.
COC(=O)c1c(NC(=O)COc2ccc(Cl)cc2)sc2c1CC(C)(C)NC2(C)C	33.0	-57.0*	52.0*	5.7	.	9.1	99.2*
CN1CCN(c2ccc(-c3ccc4ccccc4n3)cc2)CC1	10.2	-58.6*	87.3*	93.9*	93.4*	96.7*	87.4*
N#Cc1c(NC(=O)c2ccccc2)sc2c1CCCCC2	1.5	-15.4	-129.1	.	.	.	.
Cc1ccc(S(=O)(=O)Nc2ccc3c(c2)C(=O)N([C@@H](C)CO)C[C@H](C)[C@@H](CN(C)C(=O)c2ccccc2)OCCCC[C@@H](C)O3)cc1	.	.	.	-6.6	14.3	.	.
O=C1/C(=C\c2ccsc2)N2CCC1CC2	-7.0	7.3	7.7	13.6	7.3	.	.
COc1ccc(CN(C)C[C@H]2OCCCC[C@@H](C)Oc3ccc(NC(=O)c4ccncc4)cc3C(=O)N([C@@H](C)CO)C[C@H]2C)cc1	.	.	.	.	-2.4	.	.
O=C(NC1CCCCC1)N[C@H]1CC[C@H](CC(=O)N2CCOCC2)O[C@@H]1CO	.	.	.	3.6	-2.0	.	.
COc1ccc(OCc2cccc(C(=O)NN)c2)cc1	1.7	3.4	60.6*	45.7	.	70.0*	-120.9
O=C(NCc1cccnc1)c1ccc(-c2ccc(Cl)cc2)o1	-15.2	-15.3	-28.9	-4.5	10.6	.	.
SMILES	CF NFkB inh	KKLEB cytotox	HIF-2a inh	PAX8 reporter	EWS-Fli inh	HIF-2a inh conf	HIF-1a cs	others
CCNC(=S)N1CCN(c2ccccn2)CC1	-11.4	-8.3	12.9	-3.4	-6.9	.	.
CCOC(=O)COc1ccc(S(=O)(=O)Nc2cccc(SC)c2)cc1	4.1	-2.9	50.2*	.	.	18.1	-0.8
OC(COc1ccc(CNCCc2ccc(C(F)(F)F)cc2)cc1)CN1CCCCC1 (stereo not given)	11.2	-7.7	22.8	35.2	37.1	.	.	Mdm2 MdmX conf=103.7*
Cc1oc2c(C)c3oc(=O)c(CCC(=O)N[C@@H](CC(C)C)C(=O)O)c(C)c3cc2c1C	6.7	6.4	11.5	2.1	10.3	.	.
CNC(=O)c1cc(Oc2ccc(NC(=O)Nc3ccc(Cl)c(C(F)(F)F)c3)cc2)ccn1	74.7*	-11.9	14.9	96.4*	21.6	.	.	Mdm2 MdmX conf=99.5*
CCOC(=O)c1cc([N+](=O)[O-])cc([N+](=O)[O-])c1Sc1ncnc2nc[nH]c12	17.6	-28.2	83.2*	25.3	44.3	61.0*	107.1*
COc1ccc2c3c([nH]c2c1)[C@H](CO)N(C)CC31CCN(C(=O)c2cccnc2)CC1	.	.	.	.	3.4	.	.
Cc1ccc(C2=[N+]([O-])C3(CCCCC3=O)N(O)C2(C)C)cc1 (stereo not given)	7.2	-10.9	43.7*	8.3	.	21.3	15.1
CCN1CCN(c2ccc(S(=O)(=O)N3CCCCC3)cc2NC(=O)c2ccc([N+](=O)[O-])o2)CC1	17.0	13.1	8.2	56.4	44.5	.	.
C=CCn1cc(-c2ccc(Cl)cc2)cc(C#N)c1=O	-2.9	-15.6	5.5	.	.	.	.
O=C(NCc1cccnc1)/C(=C\c1ccc(-c2ccc(Cl)c(Cl)c2)o1)S(=O)(=O)c1ccccc1	98.6*	-98.2*	97.1*	90.5*	40.3	98.7*	106.2*
CC1=C/C(=N\OS(=O)(=O)c2ccccc2)C(C)=CC1=O	-7.2	-13.3	64.8*	.	.	.	.	Mdm2 MdmX conf=102.7*
CC(C)N1CCc2c(sc(NC(=O)c3nc4ccccc4s3)c2C(N)=O)C1	-18.4	-14.0	-70.4	-14.3	0.9	.	.
Cn1nnnc1Sc1ncnc2scc(-c3ccc(-c4ccccc4)cc3)c12	87.6*	-63.0*	45.9*	77.2*	-5.3	-26.4	100.8*
